In ChEMBL document CHEMBL1961873, “Compounds: GSK PKIS; Assays: Nanosyn kinase panel” (2012):

How the values were obtained:
[1] = target: Mast/stem cell growth factor receptor Kit (Homo sapiens) (UniProt P10721); conditions: at 1 µM
[2] = test system: Mast/stem cell growth factor receptor Kit (Homo sapiens), P10721 [D816V]; conditions: at 0.1 µM
[3] = test system: Mast/stem cell growth factor receptor Kit (Homo sapiens), P10721 [D816V]; conditions: at 1 µM
[4] = test system: Mast/stem cell growth factor receptor Kit (Homo sapiens), P10721 [T670I]; conditions: at 0.1 µM
[5] = test system: Mast/stem cell growth factor receptor Kit (Homo sapiens), P10721 [T670I]; conditions: at 1 µM
[6] = test system: Mast/stem cell growth factor receptor Kit (Homo sapiens), P10721 [V560G]; conditions: at 0.1 µM
[7] = test system: Mast/stem cell growth factor receptor Kit (Homo sapiens), P10721 [V560G]; conditions: at 1 µM
[8] = target: Tyrosine-protein kinase Lck (Homo sapiens) (UniProt P06239); conditions: at 0.1 µM
[9] = target: Tyrosine-protein kinase Lck (Homo sapiens) (UniProt P06239); conditions: at 1 µM
[10] = target: Leukocyte tyrosine kinase receptor (Homo sapiens) (UniProt P29376); conditions: at 0.1 µM
[11] = target: Leukocyte tyrosine kinase receptor (Homo sapiens) (UniProt P29376); conditions: at 1 µM
[12] = target: Tyrosine-protein kinase Lyn (Homo sapiens) (UniProt P07948); conditions: at 0.1 µM
[13] = target: Tyrosine-protein kinase Lyn (Homo sapiens) (UniProt P07948); conditions: at 1 µM
[14] = target: Tyrosine-protein kinase Lyn (Homo sapiens) (UniProt P07948); conditions: at 0.1 µM; remark: listed apart in the source
[15] = target: Tyrosine-protein kinase Lyn (Homo sapiens) (UniProt P07948); conditions: at 1 µM; remark: listed apart in the source
[16] = target: T1, Tyrosine-protein kinase Mer (Homo sapiens) (UniProt Q12866); conditions: at 0.1 µM
T1 sequence (whole entry): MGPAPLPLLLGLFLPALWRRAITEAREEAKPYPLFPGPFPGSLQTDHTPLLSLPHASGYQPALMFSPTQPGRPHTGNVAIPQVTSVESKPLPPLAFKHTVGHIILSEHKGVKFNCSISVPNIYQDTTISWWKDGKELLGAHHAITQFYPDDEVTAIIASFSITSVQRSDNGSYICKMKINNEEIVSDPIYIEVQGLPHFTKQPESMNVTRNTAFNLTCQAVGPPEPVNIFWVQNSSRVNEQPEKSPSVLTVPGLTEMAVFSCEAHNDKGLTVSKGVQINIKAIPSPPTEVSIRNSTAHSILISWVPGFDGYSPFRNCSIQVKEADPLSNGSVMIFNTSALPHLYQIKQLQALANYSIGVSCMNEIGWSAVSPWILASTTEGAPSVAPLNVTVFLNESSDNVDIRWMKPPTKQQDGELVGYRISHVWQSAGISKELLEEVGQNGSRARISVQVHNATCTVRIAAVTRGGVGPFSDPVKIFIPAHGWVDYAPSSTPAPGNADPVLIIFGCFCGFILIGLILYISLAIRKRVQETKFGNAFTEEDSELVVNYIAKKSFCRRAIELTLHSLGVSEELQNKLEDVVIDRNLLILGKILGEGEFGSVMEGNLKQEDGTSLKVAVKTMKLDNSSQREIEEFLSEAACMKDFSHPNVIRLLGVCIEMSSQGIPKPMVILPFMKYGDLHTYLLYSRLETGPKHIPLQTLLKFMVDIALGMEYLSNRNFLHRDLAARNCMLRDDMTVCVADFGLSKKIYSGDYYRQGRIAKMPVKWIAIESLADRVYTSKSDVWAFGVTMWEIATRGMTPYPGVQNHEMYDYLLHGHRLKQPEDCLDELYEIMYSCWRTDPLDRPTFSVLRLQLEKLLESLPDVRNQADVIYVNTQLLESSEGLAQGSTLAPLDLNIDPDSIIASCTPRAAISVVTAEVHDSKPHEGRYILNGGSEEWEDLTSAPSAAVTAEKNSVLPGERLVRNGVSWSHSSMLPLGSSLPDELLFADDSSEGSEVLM

[17] = target: T1, Tyrosine-protein kinase Mer (Homo sapiens); conditions: at 1 µM
[18] = target: Hepatocyte growth factor receptor (Homo sapiens) (UniProt P08581); conditions: at 0.1 µM
[19] = target: Hepatocyte growth factor receptor (Homo sapiens) (UniProt P08581); conditions: at 1 µM
[20] = target: T2, Muscle, skeletal receptor tyrosine-protein kinase (Homo sapiens) (UniProt O15146); conditions: at 0.1 µM;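 further: values are mean inhibition of MuSK from the GSK PKIS kinase screening panel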
T2 sequence (whole entry): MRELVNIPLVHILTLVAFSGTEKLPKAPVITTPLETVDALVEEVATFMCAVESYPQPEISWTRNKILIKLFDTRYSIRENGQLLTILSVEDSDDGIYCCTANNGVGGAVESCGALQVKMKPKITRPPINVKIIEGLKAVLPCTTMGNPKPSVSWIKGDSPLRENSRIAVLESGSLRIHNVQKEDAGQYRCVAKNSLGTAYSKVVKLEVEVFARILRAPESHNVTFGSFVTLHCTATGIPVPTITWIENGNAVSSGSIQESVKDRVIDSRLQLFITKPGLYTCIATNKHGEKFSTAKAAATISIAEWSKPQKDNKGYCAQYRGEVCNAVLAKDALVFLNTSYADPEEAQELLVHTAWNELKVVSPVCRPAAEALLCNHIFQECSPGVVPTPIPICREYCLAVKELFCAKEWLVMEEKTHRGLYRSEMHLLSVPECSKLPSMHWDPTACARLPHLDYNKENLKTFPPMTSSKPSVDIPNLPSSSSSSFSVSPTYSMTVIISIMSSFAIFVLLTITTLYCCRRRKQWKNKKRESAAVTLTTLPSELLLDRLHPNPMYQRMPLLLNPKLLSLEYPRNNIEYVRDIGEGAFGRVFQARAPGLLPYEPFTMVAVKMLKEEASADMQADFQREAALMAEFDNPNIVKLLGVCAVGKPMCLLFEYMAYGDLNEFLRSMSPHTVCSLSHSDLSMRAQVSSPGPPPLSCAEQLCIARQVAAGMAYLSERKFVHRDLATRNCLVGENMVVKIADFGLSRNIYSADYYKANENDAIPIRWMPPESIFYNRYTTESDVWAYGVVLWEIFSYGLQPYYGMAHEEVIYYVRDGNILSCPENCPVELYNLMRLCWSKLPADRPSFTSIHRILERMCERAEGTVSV

Mast/stem cell growth factor receptor Kit (Homo sapiens), P10721 [V560G], sequence (P10721 whole entry V560G): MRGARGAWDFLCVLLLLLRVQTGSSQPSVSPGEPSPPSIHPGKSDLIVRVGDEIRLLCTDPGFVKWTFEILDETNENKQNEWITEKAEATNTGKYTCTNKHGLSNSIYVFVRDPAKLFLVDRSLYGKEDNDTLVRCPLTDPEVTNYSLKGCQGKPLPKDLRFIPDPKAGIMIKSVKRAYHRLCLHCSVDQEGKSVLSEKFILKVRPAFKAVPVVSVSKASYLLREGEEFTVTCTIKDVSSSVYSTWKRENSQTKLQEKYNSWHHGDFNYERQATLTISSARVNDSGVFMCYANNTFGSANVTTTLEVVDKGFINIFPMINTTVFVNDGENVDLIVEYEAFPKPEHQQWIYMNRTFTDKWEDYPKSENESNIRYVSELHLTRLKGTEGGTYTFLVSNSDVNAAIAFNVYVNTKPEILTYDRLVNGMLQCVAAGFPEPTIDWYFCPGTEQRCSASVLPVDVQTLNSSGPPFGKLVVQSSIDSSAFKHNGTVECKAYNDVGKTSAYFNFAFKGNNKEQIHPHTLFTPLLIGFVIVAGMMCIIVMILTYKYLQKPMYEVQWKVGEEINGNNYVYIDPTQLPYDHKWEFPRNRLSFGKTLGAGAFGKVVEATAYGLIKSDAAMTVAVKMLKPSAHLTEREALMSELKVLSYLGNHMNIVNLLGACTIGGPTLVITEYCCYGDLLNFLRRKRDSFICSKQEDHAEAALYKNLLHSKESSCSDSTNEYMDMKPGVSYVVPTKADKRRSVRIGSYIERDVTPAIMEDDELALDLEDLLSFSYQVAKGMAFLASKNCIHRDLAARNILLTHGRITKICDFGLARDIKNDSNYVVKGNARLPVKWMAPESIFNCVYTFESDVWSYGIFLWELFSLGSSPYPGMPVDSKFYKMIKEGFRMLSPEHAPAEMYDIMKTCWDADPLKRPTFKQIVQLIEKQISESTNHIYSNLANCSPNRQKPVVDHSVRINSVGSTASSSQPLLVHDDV
Mast/stem cell growth factor receptor Kit (Homo sapiens), sequence (P10721 whole entry): as the sequence (P10721 whole entry V560G) above, with G560V counted along it
Tyrosine-protein kinase Lyn (Homo sapiens), sequence (P07948 2-512 limits assumed): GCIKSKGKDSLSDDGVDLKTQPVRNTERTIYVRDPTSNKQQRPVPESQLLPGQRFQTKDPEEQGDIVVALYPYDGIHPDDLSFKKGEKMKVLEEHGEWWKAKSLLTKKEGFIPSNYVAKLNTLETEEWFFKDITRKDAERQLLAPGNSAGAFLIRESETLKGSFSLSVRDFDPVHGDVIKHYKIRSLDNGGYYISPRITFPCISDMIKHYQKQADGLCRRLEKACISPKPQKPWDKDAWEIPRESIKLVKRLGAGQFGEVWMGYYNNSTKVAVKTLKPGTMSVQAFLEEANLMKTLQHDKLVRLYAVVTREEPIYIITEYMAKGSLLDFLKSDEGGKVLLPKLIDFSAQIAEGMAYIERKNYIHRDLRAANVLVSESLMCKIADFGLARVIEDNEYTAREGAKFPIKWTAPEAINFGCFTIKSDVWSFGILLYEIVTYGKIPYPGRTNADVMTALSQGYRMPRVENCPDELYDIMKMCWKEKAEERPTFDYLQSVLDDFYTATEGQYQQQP
Leukocyte tyrosine kinase receptor (Homo sapiens), sequence (P29376 whole entry): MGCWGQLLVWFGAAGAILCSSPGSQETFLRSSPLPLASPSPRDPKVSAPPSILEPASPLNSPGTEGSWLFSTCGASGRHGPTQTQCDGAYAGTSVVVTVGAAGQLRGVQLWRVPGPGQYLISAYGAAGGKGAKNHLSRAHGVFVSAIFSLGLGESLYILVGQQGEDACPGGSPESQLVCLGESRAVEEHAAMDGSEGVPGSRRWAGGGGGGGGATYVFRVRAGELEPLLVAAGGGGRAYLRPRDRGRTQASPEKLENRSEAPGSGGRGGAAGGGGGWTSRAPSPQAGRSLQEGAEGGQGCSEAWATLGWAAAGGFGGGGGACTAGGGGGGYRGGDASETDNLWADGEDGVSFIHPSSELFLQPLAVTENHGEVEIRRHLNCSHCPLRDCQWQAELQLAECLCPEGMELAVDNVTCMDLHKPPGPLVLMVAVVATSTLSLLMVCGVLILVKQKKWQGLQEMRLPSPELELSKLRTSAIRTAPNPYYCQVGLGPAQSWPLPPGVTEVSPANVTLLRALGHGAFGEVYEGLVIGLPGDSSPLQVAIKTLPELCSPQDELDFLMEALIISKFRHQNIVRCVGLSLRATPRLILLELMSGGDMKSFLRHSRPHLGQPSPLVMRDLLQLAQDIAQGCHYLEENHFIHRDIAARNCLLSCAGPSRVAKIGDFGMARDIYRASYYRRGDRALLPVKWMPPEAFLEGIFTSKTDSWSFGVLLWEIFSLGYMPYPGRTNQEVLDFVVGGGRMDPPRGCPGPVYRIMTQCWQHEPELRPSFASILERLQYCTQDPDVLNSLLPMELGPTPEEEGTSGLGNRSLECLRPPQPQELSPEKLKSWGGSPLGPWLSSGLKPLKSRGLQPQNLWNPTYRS
Mast/stem cell growth factor receptor Kit (Homo sapiens), P10721 [T670I], sequence (P10721 whole entry T670I): as the sequence (P10721 whole entry V560G) above, with G560V, T670I counted along it
Tyrosine-protein kinase Lck (Homo sapiens), sequence (P06239 2-509 limits assumed): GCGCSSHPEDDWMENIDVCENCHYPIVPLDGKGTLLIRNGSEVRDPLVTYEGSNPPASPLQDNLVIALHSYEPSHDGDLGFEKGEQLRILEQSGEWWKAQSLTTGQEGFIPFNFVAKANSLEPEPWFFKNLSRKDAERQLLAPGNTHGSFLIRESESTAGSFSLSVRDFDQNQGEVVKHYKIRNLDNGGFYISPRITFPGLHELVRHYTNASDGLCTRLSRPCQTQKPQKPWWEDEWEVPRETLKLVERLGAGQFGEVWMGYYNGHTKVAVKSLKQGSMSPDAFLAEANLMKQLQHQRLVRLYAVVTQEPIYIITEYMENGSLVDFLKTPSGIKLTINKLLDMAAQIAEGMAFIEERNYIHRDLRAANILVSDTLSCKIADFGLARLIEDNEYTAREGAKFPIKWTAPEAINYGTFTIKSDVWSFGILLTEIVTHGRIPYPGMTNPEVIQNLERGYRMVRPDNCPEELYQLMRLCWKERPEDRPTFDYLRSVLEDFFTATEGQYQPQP
Mast/stem cell growth factor receptor Kit (Homo sapiens), P10721 [D816V], sequence (P10721 whole entry D816V): as the sequence (P10721 whole entry V560G) above, with G560V, D816V counted along it
Hepatocyte growth factor receptor (Homo sapiens), sequence (P08581 whole entry): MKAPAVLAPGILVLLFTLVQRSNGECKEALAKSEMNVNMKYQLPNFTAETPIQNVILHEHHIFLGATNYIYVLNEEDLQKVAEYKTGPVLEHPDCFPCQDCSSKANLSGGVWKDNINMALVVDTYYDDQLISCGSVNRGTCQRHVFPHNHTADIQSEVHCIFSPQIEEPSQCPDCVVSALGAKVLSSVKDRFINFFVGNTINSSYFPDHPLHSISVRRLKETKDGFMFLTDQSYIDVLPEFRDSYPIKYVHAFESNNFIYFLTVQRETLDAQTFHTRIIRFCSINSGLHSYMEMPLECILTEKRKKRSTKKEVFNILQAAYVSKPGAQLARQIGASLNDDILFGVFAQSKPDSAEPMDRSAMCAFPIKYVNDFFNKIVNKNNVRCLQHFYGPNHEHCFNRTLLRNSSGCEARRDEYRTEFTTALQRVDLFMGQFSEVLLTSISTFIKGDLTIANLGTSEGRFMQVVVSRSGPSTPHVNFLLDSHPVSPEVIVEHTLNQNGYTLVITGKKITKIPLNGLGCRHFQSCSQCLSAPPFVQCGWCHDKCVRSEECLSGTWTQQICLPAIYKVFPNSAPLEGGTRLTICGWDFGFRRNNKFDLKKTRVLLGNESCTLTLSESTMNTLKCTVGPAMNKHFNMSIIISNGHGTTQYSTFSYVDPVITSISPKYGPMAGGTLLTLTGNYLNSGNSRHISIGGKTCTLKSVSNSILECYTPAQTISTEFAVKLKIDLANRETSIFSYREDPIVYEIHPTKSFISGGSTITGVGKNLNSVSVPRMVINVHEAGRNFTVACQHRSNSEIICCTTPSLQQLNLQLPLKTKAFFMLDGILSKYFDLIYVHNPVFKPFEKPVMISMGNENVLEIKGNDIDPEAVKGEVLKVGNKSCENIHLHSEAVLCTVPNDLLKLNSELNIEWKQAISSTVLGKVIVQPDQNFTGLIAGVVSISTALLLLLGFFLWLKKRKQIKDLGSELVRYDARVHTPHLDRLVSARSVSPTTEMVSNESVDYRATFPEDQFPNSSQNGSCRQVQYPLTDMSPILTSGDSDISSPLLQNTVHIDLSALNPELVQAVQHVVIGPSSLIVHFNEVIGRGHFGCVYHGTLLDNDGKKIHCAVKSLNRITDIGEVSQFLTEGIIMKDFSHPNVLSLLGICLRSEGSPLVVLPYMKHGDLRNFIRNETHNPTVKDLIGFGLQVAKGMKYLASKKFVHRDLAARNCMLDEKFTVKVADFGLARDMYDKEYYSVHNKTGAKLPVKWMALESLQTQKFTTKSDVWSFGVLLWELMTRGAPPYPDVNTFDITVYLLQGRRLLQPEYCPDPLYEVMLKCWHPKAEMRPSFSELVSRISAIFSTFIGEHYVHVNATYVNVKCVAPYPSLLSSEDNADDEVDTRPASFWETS

| Compound | inhibition [1] | inhibition [2] | inhibition [3] | inhibition [4] | inhibition [5] | inhibition [6] | inhibition [7] | inhibition [8] | inhibition [9] | inhibition [10] | inhibition [11] | inhibition [12] | inhibition [13] | inhibition [14] | inhibition [15] | inhibition [16] | inhibition [17] | inhibition [18] | inhibition [19] | inhibition [20] |
| --- | --- | --- | --- | --- | --- | --- | --- | --- | --- | --- | --- | --- | --- | --- | --- | --- | --- | --- | --- | --- |
| CN1CCN(C(=O)c2ccc(NC(=O)Nc3ccc(N(C)c4ccnc(Nc5ccc(CS(C)(=O)=O)cc5)n4)cc3)cc2)CC1 | 88.5% | 1.27% | 2.73% | 10.6% | 58.7% | 75.1% | 93.2% | 5.01% | 23.9% | 2.61% | 10.7% | 2.45% | 19.7% | 1.67% | 18.1% | 12.8% | 52.3% | 45.6% | 77.4% | 5.5% |
| Cc1cc(O)cc(C)c1/C=C/c1cncc(C(=O)N(C)C)c1 | 8.58% | 0.33% | 1.49% | 2.61% | 1.57% | 5.07% | 4.85% | 3.69% | 8.38% | 2.93% | 3.38% | 4.08% | 7.54% | 3.61% | 6.35% | 1.7% | 8.23% | 1.87% | 10.9% | 8.6% |
| C[C@@H](Oc1cc(-n2cnc3ccc(OCC4CCN(C)CC4)cc32)sc1C(N)=O)c1ccccc1C(F)(F)F | 0.09% | -2% | -1.63% | -0.04% | 0.36% | 2.2% | 4.85% | 5.2% | 33.8% | -0.86% | 3.18% | 1.14% | 18.9% | 1.52% | 16.5% | -0.95% | 6.99% | 2.85% | 9.84% | 41.3% |
| COc1cc(Nc2nccc(-c3cnn4ncccc34)n2)cc(OC)c1 | 97.3% | 1.93% | 9.04% | 80.7% | 98.1% | 65.2% | 92.5% | 2.75% | 19.2% | 4.41% | 34.1% | 3.81% | 29.3% | 2.46% | 23.6% | 1.07% | 16.6% | 4.01% | 14.4% | 6.23% |
| COc1cc2ncn(-c3cc(OCc4ccccc4S(C)(=O)=O)c(C#N)s3)c2cc1OC | 7.97% | 2.49% | 5.22% | 3.82% | 2.96% | – | 0.98% | 23.3% | 69.2% | 4% | 7.89% | 20.4% | 65.6% | 15.1% | 60.9% | 35.4% | 77.1% | 5.94% | 15.6% | 13.2% |
| Nc1nccc(-c2c(-c3ccc(F)cc3)ncn2CCCN2CCOCC2)n1 | 11.4% | 5.23% | 5.35% | 5% | 0.35% | -0.56% | 1.5% | 2.05% | 7.4% | 2.33% | 2.3% | 5.23% | 9.61% | 2.71% | 5.84% | 0.72% | 2.2% | 3.68% | 5.4% | 0.89% |
| CN(C)c1cc2c(Nc3ccc4c(cnn4Cc4ccccc4)c3)ncnc2cn1 | 3.38% | 4.89% | 2.07% | 3.06% | -0.32% | -2.8% | 2.75% | 5.16% | 22.6% | 1.81% | 3.01% | 2.67% | 13.5% | 2.82% | 10.6% | 6.16% | 40.9% | 5.12% | 0.45% | 1.76% |
| Cc1cc(-c2ccccn2)cc(C)c1/C=C/c1cncc(-c2nn[nH]n2)c1 | 6.45% | 0.82% | -1.39% | 5.04% | 0.22% | -3.07% | -1.86% | 4.47% | 12.1% | 4.42% | 4.93% | 3.33% | 14% | 0.35% | 9.56% | -0.39% | 3.73% | 2.88% | 4.32% | 3.02% |
| COc1cc(/C=N/Nc2ncnc3c2cnn3C(C)C)ccc1O | 53.3% | -1.37% | 4.07% | 3.16% | -0.48% | 1.9% | 7.86% | 16.7% | 52.8% | 1.55% | 3.76% | 15.2% | 58.5% | 11.2% | 52.7% | 3.4% | 20.7% | 4.44% | 5.86% | 11.6% |
| CS(=O)(=O)CCNCc1nc(-c2ccc3ncnc(Nc4ccc(OCc5cccc(C(F)(F)F)c5)cc4)c3c2)cs1 | 12.8% | -0.14% | 1.52% | -0.86% | 3.13% | 0.77% | 6.02% | 2.25% | 6.83% | 3.1% | 3.87% | 2.63% | 2.07% | 2.44% | 1.23% | 3.74% | 5.41% | 4.81% | 2.51% | 1.29% |
| Cc1ccc2c(-c3ccnc(Nc4ccc5c(c4)OCCO5)n3)c(-c3ccc(C(F)(F)F)cc3)nn2n1 | 2.39% | -1.16% | 0.16% | -0.41% | -0.07% | 0.29% | 0.88% | 1.9% | 8.08% | 0.85% | 1.95% | 2.2% | 6.17% | 1.57% | 4.82% | -0.17% | 0.27% | 6.93% | 1.74% | -0.62% |
| ON=C1CCc2cc(-c3nc(C4CCNCC4)[nH]c3-c3ccncc3)ccc21 | -4.25% | 2.66% | 5.8% | -0.79% | -1.23% | -2.31% | -1.75% | 0.93% | 6.86% | 1.01% | 1.88% | 0.17% | 2.43% | -0.33% | 0.99% | -0.13% | 2.76% | 0.32% | 4.34% | -1.09% |
| COc1cc2ncnc(Nc3ccc4c(cnn4Cc4ccccc4)c3)c2cc1OC | 9.47% | 1.06% | 2.79% | 2.31% | 2.58% | -3.09% | 2.41% | 19.5% | 61.1% | 2.67% | 2.45% | 10.4% | 46.1% | 7.01% | 40.7% | 7% | 45.5% | 2.31% | 4.07% | 3.2% |
| NS(=O)(=O)c1cccc(Nc2cc(-c3ccc(F)cc3)n[nH]2)c1 | 84.5% | 2.34% | 4.52% | 3.28% | 20.1% | 6.14% | 38% | 1.18% | 6.1% | 3.59% | 4.08% | 5.86% | 10.7% | 3.31% | 8.61% | 1.94% | 2.95% | 9.61% | 4.41% | 3.78% |
